In the library only some 6.7% were active in any assay of this set; here they are far more common.
C diff growth: blocks growth of Clostridium difficile | Clostridium difficile clinical isolate growth, OD600, 24 h; active compounds read low | growth activity, negative = inhibition, % at 16 µg/mL (by protocol) | hit rate 0.25% among 86,000 | AID 1259249;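 active = mean growth activity at or below -80% and every replicate also at or below -80%; inconclusive = mean at or below -80% but some replicate above -80%; inactive = mean growth activity above -80%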;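 also: 0% = DMSO wells and -100% = levofloxacin 16 µg/mL wells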
T cruzi growth-1: blocks T. cruzi growth in NIH3T3 culture. T. cruzi beta-gal in NIH3T3, GalScreen luminescence, 90 h. inhibition, % at 8.34 µM. hit rate 5.9% among 77,000;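 active = mean inhibition above about 93%, with at least 55% of replicates each passing it, limit read from the data, passing the limit was not always enough; inconclusive = only one of those two conditions holds; inactive = neither condition holds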
Pf Dd2 inh: blocks growth of Plasmodium falciparum Dd2 parasites. hit rate 2.3% among 94,000. activity change, % at 10 µM. P. falciparum Dd2 growth, SYBR Green, 72 h; active compounds read low; in the data active = activity change below about -80%; inconclusive = no clear call, values can overlap the other calls
T cruzi growth-2: inhibitors of T. cruzi proliferation; hit rate 72% among 5,600; inhibition, % at 8.35 µM; T. cruzi beta-gal in NIH3T3, GalScreen luminescence, 90 h; shares compounds with T cruzi growth-1;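 active = mean replicate inhibition above about 95% and at least 55% of replicates individually reaching it, limit read from the data; inconclusive = only one of the two criteria is met; inactive = neither criterion is met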
T cruzi growth-3: Trypanosoma cruzi proliferation inhibition | shares compounds with T cruzi growth-1 | T. cruzi beta-gal in NIH3T3, GalScreen luminescence, 90 h | inhibition, % at 2.09 µM | hit rate 21% among 5,600 | AID 651740;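 active = mean inhibition above about 95%, with at least 55% of replicates also reaching it, limit read from the data; inconclusive = meets just one of the two conditions; inactive = meets neither condition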;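 also: plate controls were neutral control median for no effect and positive control median for full effect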
NIH3T3 tox: NIH/3T3 (mouse) viability loss; cytotoxicity (signal decrease), % at 8.35 µM; shares compounds with T cruzi growth-1; NIH/3T3 viability, CellTiter-Glo ATP luminescence, 90 h; hit rate 14% among 5,600; AID 651742;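 active = mean signal decrease across replicates above about 35% based on untreated-well scatter, with enough replicates individually passing, limit read from the data; inconclusive = no rule stated though some were filed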;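 also: 0% = median of neutral control wells and 100% = median of positive control wells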
3T3 cytotox 2: cytotoxicity in mouse NIH/3T3 fibroblasts; shares compounds with T cruzi growth-1; NIH/3T3 viability, CellTiter-Glo ATP luminescence, 90 h; inhibition, % at 24.9 µM; hit rate 56% among 5,600; AID 651744;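 active = mean loss of cell viability signal at or above a set limit, and enough replicates individually reaching it; inconclusive = meets only the mean limit or only the replicate share; inactive = meets neither condition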;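 also: 0% = median of neutral control wells and 100% = median of positive control wells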
An asterisk follows results filed as active; ? = inconclusive; . = not tested or not shown.

SMILES | C diff growth | T cruzi growth-1 | Pf Dd2 inh | T cruzi growth-2 | T cruzi growth-3 | NIH3T3 tox | 3T3 cytotox 2
CN(C)C(=O)C[C@@H]1C[C@@H]2c3cc(NC(=O)NC4CCCC4)ccc3O[C@@H]2[C@H](CO)O1 | 1 | 34 | 23 | . | . | . | .
Cc1ccc(S(=O)(=O)Nc2cccc3c2O[C@H](CN(C)Cc2ccc(C(=O)Nc4ccccc4N)cc2)[C@@H](C)CN([C@H](C)CO)C3=O)cc1 | 8 | . | -72 | . | . | . | .
Cc1ccc(-c2cnc3c(c2)C(=O)N([C@@H](C)CO)C[C@@H](C)[C@H](CN(C)CC2CCCCC2)O3)cc1 | 1 | 110* | -66 | 95* | 40 | 9 | 104*
Cc1ccc(S(=O)(=O)N(C)C[C@H]2OCCCC[C@H](C)Oc3ccc(NS(=O)(=O)c4cn(C)cn4)cc3C(=O)N([C@H](C)CO)C[C@H]2C)cc1 | 8 | 33 | -13 | . | . | . | .
CCCNC(=O)[C@@H]1[C@@H](CO)[C@@H]2Cn3c(ccc(C4=CCCC4)c3=O)[C@H]1N2Cc1ccncc1 | -3 | -1 | 8 | . | . | . | .
CCCN(C)C[C@@H]1Oc2cc(C#Cc3cccc(F)c3)ccc2S(=O)(=O)N([C@@H](C)CO)C[C@@H]1C | 10 | 111* | . | 113* | 61 | 7 | 102*
C[C@@H]1CN([C@@H](C)CO)C(=O)Cc2cc(NS(=O)(=O)c3ccc(Cl)cc3)ccc2O[C@H]1CN(C)S(=O)(=O)c1ccccc1 | 3 | 24 | -17 | . | . | . | .
C[C@@H]1CCCCO[C@H](CN(C)C(=O)c2ccncc2)[C@H](C)CN([C@H](C)CO)C(=O)c2cc(NC(=O)c3ccncc3)ccc2O1 | -7 | 89 | 29 | . | . | . | .
COc1ccc(S(=O)(=O)Nc2ccc3c(c2)CC(=O)N([C@H](C)CO)C[C@H](C)[C@H](CN(C)Cc2ccc(C(=O)O)cc2)O3)cc1 | -5 | 30 | 15 | . | . | . | .
CN1CCN(C(=O)C[C@@H]2CC[C@H]3[C@@H](COc4ccc(NC(=O)c5cscn5)cc4C(=O)N3C)O2)CC1 | 3 | -13 | 6 | . | . | . | .
CCCN(C)C[C@H]1Oc2cc(C3=CCCC3)ccc2S(=O)(=O)N([C@H](C)CO)C[C@H]1C | . | 1 | -18 | . | . | . | .
Cc1noc(C)c1S(=O)(=O)Nc1ccc2c(c1)C(=O)N([C@H](C)CO)C[C@@H](C)[C@H](CN(C)Cc1ccc(C(F)(F)F)cc1)OCCCC[C@@H](C)O2 | 8 | 106* | -67 | 88 | 112* | 25 | 105*
C[C@@H]1CCCCO[C@H](CN(C)S(=O)(=O)c2ccccc2)[C@@H](C)CN([C@H](C)CO)C(=O)c2cc(NC(=O)Nc3cccc4ccccc34)ccc2O1 | 1 | 58 | 6 | . | . | . | .
COc1ccc(-c2ccc([C@@H]3[C@@H](C#N)N(C(=O)C4CC4)[C@H]3CO)cc2)cc1 | -4 | 80 | -35 | . | . | . | .
CO[C@@H]1CN(C)C(=O)c2ccc(NC(=O)c3ccc(F)cc3)cc2OC[C@H](C)N(C(=O)c2ccc(F)cc2)C[C@H]1C | . | 18 | -40 | . | . | . | .
C[C@@H]1CN([C@@H](C)CO)C(=O)c2cc(C#C[C@@H](C)O)cnc2O[C@@H]1CN(C)C(=O)Nc1ccc(F)cc1 | -2 | 7 | 33 | . | . | . | .
CN(C)C(=O)c1ccc(-c2ccc([C@@H]3[C@H]4CN(C(=O)C5CCCC5)CCCCN4[C@H]3CO)cc2)cc1 | -13 | 114* | 10 | 80 | 60 | 38* | 38*
COc1ccc(C#Cc2cnc3c(c2)C(=O)N([C@@H](C)CO)C[C@@H](C)[C@H](CN(C)C(C)=O)O3)cc1 | -1 | 19 | -13 | . | . | . | .
CCC(=O)N1[C@@H](CO)[C@@H](c2ccc(-c3ccc(F)cc3)cc2)C12CN(C(C)=O)C2 | -10 | . | -22 | . | . | . | .
COc1cccc(-c2ccc3c(c2)[C@@H]2[C@@H](CCN2C(=O)C2CCOCC2)[C@@H](CO)N3)c1 | -1 | 103* | -7 | 101* | ? | 13 | 17
N#C[C@H]1[C@H](c2ccc(C#CC3CC3)cc2)[C@H](CO)N1C(=O)Cc1ccccn1 | -2 | 105* | -43 | 104* | 74 | -3 | 3
Cc1noc(C)c1NC(=O)Nc1cccc2c1O[C@H](CN(C)C(=O)Nc1ccc(F)cc1)[C@@H](C)CN([C@@H](C)CO)C2=O | 3 | -53 | 17 | . | . | . | .
C[C@@H]1CCCCO[C@H](CN(C)Cc2ccc(C(F)(F)F)cc2)[C@H](C)CN([C@H](C)CO)C(=O)c2cc(NC(=O)Nc3ccc4c(c3)OCO4)ccc2O1 | . | 90 | -72 | . | . | . | .
COc1ccccc1S(=O)(=O)N(C)C[C@H]1Oc2ncc(-c3ccc(C)cc3)cc2C(=O)N([C@H](C)CO)C[C@@H]1C | 18 | 99* | -39 | 99* | 71 | 64* | 37*
O=C(C1CCC1)N1CCCCN2[C@H](CO)[C@H](c3ccc(C#CC4(O)CCCC4)cc3)[C@@H]2C1 | -3 | ? | 10 | 99* | 65 | 20 | 39*
SMILES | C diff growth | T cruzi growth-1 | Pf Dd2 inh | T cruzi growth-2 | T cruzi growth-3 | NIH3T3 tox | 3T3 cytotox 2
C[C@H](CO)N1C[C@H](C)[C@H](CN(C)Cc2ccc(Cl)c(Cl)c2)Oc2ccc(N(C)C)cc2CC1=O | 31 | ? | -13 | 71 | 12 | -4 | -1
C[C@H](NC(=O)[C@H]1N[C@H]2c3ccc(C4=CCCC4)c(=O)n3C[C@H]2[C@@H]1CO)c1ccccc1 | -4 | 40 | . | . | . | . | .
C[C@H](CO)N1C[C@H](C)[C@H](CN(C)S(=O)(=O)c2cccs2)OCCCC[C@H](C)Oc2ccc(NC(=O)NC3CCCCC3)cc2C1=O | -12 | 101* | -44 | 88 | 24 | 22 | -6
C[C@H](CO)N1C[C@H](C)[C@@H](CN(C)C(=O)Nc2ccc(C(F)(F)F)cc2)OCCCC[C@H](C)Oc2ccc(NC(=O)Nc3cccc4ccccc34)cc2C1=O | -12 | 101* | -86* | 104* | 94 | 9 | 18
COCC#Cc1ccc2c(c1)O[C@@H](CN(C)Cc1ccccc1F)[C@H](C)CN([C@@H](C)CO)S2(=O)=O | 0 | 23 | -73 | . | . | . | .
O=C(Nc1ccc(F)cc1)N1CCCCN2[C@@H](CO)[C@H](c3ccc(C#CC4CC4)cc3)[C@@H]2C1 | 43 | 53 | -55 | . | . | . | .
C/C=C/c1cnc2c(c1)C(=O)N([C@@H](C)CO)C[C@H](C)[C@@H](CN(C)C(=O)C1CCC1)O2 | . | 1 | 42 | . | . | . | .
Cc1ccc(S(=O)(=O)Nc2ccc3c(c2)C(=O)N([C@@H](C)CO)C[C@H](C)[C@H](CN(C)C(=O)Nc2ccc(C(F)(F)F)cc2)OCCCC[C@H](C)O3)cc1 | -3 | . | -28 | . | . | . | .
COCC#Cc1ccc2c(c1)O[C@H](CN(C)S(=O)(=O)c1ccc(C)cc1)[C@H](C)CN([C@H](C)CO)S2(=O)=O | 7 | 76 | -34 | . | . | . | .
Cc1ccc(S(=O)(=O)N(C)C[C@H]2OCCCC[C@H](C)Oc3ccc(NS(=O)(=O)c4ccc(F)cc4)cc3C(=O)N([C@H](C)CO)C[C@H]2C)cc1 | -1 | 116* | -80 | 98* | 72 | -33 | 40*

Source: PubChem (Broad Institute)
